Measured values from PubChem BioAssay (NCATS).
Inconclusive results are not listed. Calls of active or inactive are those of the source. Calls follow the shape of the dose curve; as a rule, active = well fitted cell-killing curve with a large enough effect; inconclusive = small, poorly fitted or top-dose-only effect, or effect the other way; inactive = flat fitted curve, though single readings scatter. Where a SMILES comes first, the peptide text is derived from it. [ ]: non-standard residue; d: D form. PhLac = O=C(O)[CH](O)Cc1ccccc1; NMeV = CN[CH](C(=O)O)C(C)C

Key:
Assay in all cases: Primary qHTS to identify gynecologic anti-cancer compounds using libraries of approved drugs and bioactive compounds (AID 1345084); also: nearly all actives have a fitted effect of over 55% in size
Es-2 = conditions: Gynecologic cancer cell panel viability, ATPlite luminescence, 48 h; series mostly up to 57.5 µM
Outline: (§1)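 ATP-based viability (ATPlite), 1,000 cells/well, 16 h pre-incubation, 48 h compound at 37 C, 5% CO2, 15 min RT before read.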

HeLa = conditions: Gynecologic cancer cell panel viability, ATPlite luminescence, 48 h; series mostly up to 57.5 µM
Outline: as §1

Hek293T = conditions: Gynecologic cancer cell panel viability, ATPlite luminescence, 48 h, control line for the selectivity index; series mostly up to 57.5 µM
Outline: as §1

JEG-3 = conditions: Gynecologic cancer cell panel viability, ATPlite luminescence, 48 h; series mostly up to 57.5 µM
Outline: as §1

OV90 = conditions: Gynecologic cancer cell panel viability, ATPlite luminescence, 48 h; series mostly up to 57.5 µM
Outline: as §1

PA-1 = conditions: Gynecologic cancer cell panel viability, ATPlite luminescence, 48 h; series mostly up to 57.5 µM
Outline: as §1

SKOV3 = conditions: Gynecologic cancer cell panel viability, ATPlite luminescence, 48 h; series mostly up to 57.5 µM
Outline: as §1

Tov-21-G = conditions: Gynecologic cancer cell panel viability, ATPlite luminescence, 48 h; series mostly up to 57.5 µM
Outline: as §1

Tov112D = conditions: Gynecologic cancer cell panel viability, ATPlite luminescence, 48 h; series mostly up to 57.5 µM
Outline: as §1
% is scaled to controls: 0 for no effect and ±100 for the full control effect.

O=c1c2cccnc2n(-c2cccc([N+](=O)[O-])c2)c(=O)n1Cc1ccncc1
inactive: Potency (Es-2) | Potency (HeLa) | Potency (Hek293T) | Potency (JEG-3) | Potency (OV90) | Potency (PA-1) | Potency (SKOV3) | Potency (Tov-21-G) | Potency (Tov112D)

CC(=O)N[C@H]1CCN(c2ccc(C3=NOC(CN[S+](=O)([O-])C(C)C)C3)cc2F)C1 (some centres undefined)
inactive: Potency (Es-2) | Potency (HeLa) | Potency (Hek293T) | Potency (JEG-3) | Potency (OV90) | Potency (PA-1) | Potency (SKOV3) | Potency (Tov-21-G) | Potency (Tov112D)

C=CC1C(O[C@@H]2O[C@H](CO)[C@@H](O)[C@H](O)[C@H]2O)OC=C(C(=O)OC)C1Cc1nccc2c1[nH]c1ccccc12 (some centres undefined)
inactive: Potency (Es-2) | Potency (HeLa) | Potency (Hek293T) | Potency (JEG-3) | Potency (OV90) | Potency (PA-1) | Potency (SKOV3) | Potency (Tov-21-G) | Potency (Tov112D)

CC(CCC1(O)OC2CC3C4CCC5CC(O[C@@H]6O[C@H](CO)[C@@H](O)[C@H](O)[C@H]6O[C@@H]6OC[C@@H](O)[C@H](O)[C@H]6O)C(O)CC5(C)C4CCC3(C)C2C1C)CO[C@@H]1O[C@H](CO)[C@@H](O)[C@H](O)[C@H]1O (some centres undefined)
inactive: activity change, negative = cytotoxicity (Es-2) -0.82% [at 11.6 µM] | activity change, negative = cytotoxicity (HeLa) -1.03% [at 11.6 µM] | activity change, negative = cytotoxicity (Hek293T) -3.21% [at 11.6 µM] | activity change, negative = cytotoxicity (JEG-3) 4.38% [at 11.6 µM] | activity change, negative = cytotoxicity (OV90) -1.54% [at 11.6 µM] | activity change, negative = cytotoxicity (PA-1) 17.2% [at 11.6 µM] | activity change, negative = cytotoxicity (SKOV3) 0% [at 11.6 µM] | activity change, negative = cytotoxicity (Tov-21-G) 0.148% [at 11.6 µM] | activity change, negative = cytotoxicity (Tov112D) 1.16% [at 11.6 µM]

CC(C)C(C(=O)N1CCCC1C(=O)O)N(C)C(=O)C(O)Cc1ccccc1 (centres undefined) (H-[PhLac]-[NMeV]-Pro-OH; configuration not given here)
inactive: Potency (Es-2) | Potency (HeLa) | Potency (Hek293T) | Potency (JEG-3) | Potency (OV90) | Potency (PA-1) | Potency (SKOV3) | Potency (Tov-21-G) | Potency (Tov112D)

C/C=C/C=C/C(CC(=O)O)Nc1ccc(C=O)cc1 (centres undefined)
inactive: Potency (Es-2) | Potency (HeLa) | Potency (Hek293T) | Potency (JEG-3) | Potency (OV90) | Potency (PA-1) | Potency (SKOV3) | Potency (Tov-21-G) | Potency (Tov112D)

C/C(=C\CCC(C(=O)O)C1CCC2(C)C3=C(CCC12C)C1(C)CCC(=O)C(C)(C)C1CC3)C(=O)O (centres undefined)
inactive: Potency (Es-2) | Potency (HeLa) | Potency (Hek293T) | Potency (JEG-3) | Potency (OV90) | Potency (PA-1) | Potency (SKOV3) | Potency (Tov-21-G) | Potency (Tov112D)

CC(=O)OCCC(C)CCC1C(C)(O)CCC2C(C)(C)CCCC21C (centres undefined)
inactive: Potency (Es-2) | Potency (HeLa) | Potency (Hek293T) | Potency (JEG-3) | Potency (OV90) | Potency (PA-1) | Potency (SKOV3) | Potency (Tov-21-G) | Potency (Tov112D)

COC(=O)[C@H](CC1C=NC=N1)NCC12CC3CC(CC(C3)C1)C2 (some centres undefined)
inactive: Potency (Es-2) | Potency (HeLa) | Potency (Hek293T) | Potency (JEG-3) | Potency (OV90) | Potency (PA-1) | Potency (SKOV3) | Potency (Tov-21-G) | Potency (Tov112D)

CC1=CC(=O)CC(C)(C)C1CCC(C)OC1OC(COC(=O)c2cc(O)c(O)c(O)c2)C(O)C(O)C1O (centres undefined)
inactive: Potency (Es-2) | Potency (HeLa) | Potency (Hek293T) | Potency (JEG-3) | Potency (OV90) | Potency (PA-1) | Potency (SKOV3) | Potency (Tov-21-G) | Potency (Tov112D)

COc1cc2c(cc1O)C1(Cc3ccc4c(c3C1=O)OCO4)N(C)CC2 (centres undefined)
inactive: Potency (Es-2) | Potency (HeLa) | Potency (Hek293T) | Potency (JEG-3) | Potency (OV90) | Potency (PA-1) | Potency (SKOV3) | Potency (Tov-21-G) | Potency (Tov112D)

CC(=O)c1c(C)cc(O[C@@H]2O[C@H](CO)[C@@H](O)[C@H](O)[C@H]2O)cc1O
inactive: Potency (Es-2) | Potency (HeLa) | Potency (Hek293T) | Potency (JEG-3) | Potency (OV90) | Potency (PA-1) | Potency (SKOV3) | Potency (Tov-21-G) | Potency (Tov112D)

COc1cc(C2Oc3c(OC)cc(CCCO[C@@H]4O[C@H](CO)[C@@H](O)[C@H](O)[C@H]4O)cc3C2CO)ccc1O (some centres undefined)
inactive: Potency (Es-2) | Potency (HeLa) | Potency (Hek293T) | Potency (JEG-3) | Potency (OV90) | Potency (PA-1) | Potency (SKOV3) | Potency (Tov-21-G) | Potency (Tov112D)

C/C(=C/CO)CC[C@@H]1[C@@]2(C)CCC[C@](C)(C(=O)O)C2CC[C@@]1(C)O (some centres undefined)
inactive: Potency (Es-2) | Potency (HeLa) | Potency (Hek293T) | Potency (JEG-3) | Potency (OV90) | Potency (PA-1) | Potency (SKOV3) | Potency (Tov-21-G) | Potency (Tov112D)

O=C(/C=C/c1ccc(O)cc1)OCC1=CC2OC(=O)C3=CO[C@@H](O[C@@H]4O[C@H](CO)[C@@H](O)[C@H](O)[C@H]4O)[C@H]1[C@@H]32 (some centres undefined)
inactive: Potency (Es-2) | Potency (HeLa) | Potency (Hek293T) | Potency (JEG-3) | Potency (OV90) | Potency (PA-1) | Potency (SKOV3) | Potency (Tov-21-G) | Potency (Tov112D)

COC(=O)CC1(O)C(=O)Nc2ccccc21 (centres undefined)
inactive: Potency (Es-2) | Potency (HeLa) | Potency (Hek293T) | Potency (JEG-3) | Potency (OV90) | Potency (PA-1) | Potency (SKOV3) | Potency (Tov-21-G) | Potency (Tov112D)
